High-throughput results as filed in PubChem BioAssay.
Vaccinia mCherry: inhibitors of vaccinia virus infection (mCherry reporter signal). Vaccinia virus mCherry reporter infection, fluorescence. Potency, µM (highest dose often 36.5 µM), for the others: top-dose activity change, negative = inhibition, hits mostly inhibitors. actives 0.63% (n = 310,000). AID 720579; calls by dose curve; tested in A549 cells; further: nearly all actives have a fitted effect of over 35% in size
Sm TGR inh: inhibitors of Schistosoma mansoni thioredoxin glutathione reductase. Q962Y6. purified TGR, DTNB reduction, TNB absorbance 405 nm. Potency, µM (titrated, usually from 114 µM), inactives show at the top dose activity change, negative = inhibition, actives largely listed as inhibitors. actives 3% (n = 360,000); active means well fitted inhibition curve with a large enough effect; inconclusive means small, poorly fitted or top-dose-only effect; inactive means no such curve, though single readings can be large or run the other way; further: nearly all actives have a fitted effect of over 60% in size
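Kinetic colorimetric format: TGR-catalysed, NADPH-driven DTNB reduction monitored via TNB absorbance. Enzyme dispensed at 20 nM; compound exposure 15 min at room temperature before reaction start.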
Lassa entry inh: inhibitors of Lassa virus binding or cell entry; Lassa virus pseudotype entry inhibition, cell reporter; Potency, µM (series often up to 37.9 µM), inactives show top-dose activity change, negative = inhibition, actives largely listed as inhibitors; actives 1.2% (n = 300,000); calls by dose curve; tested in HEK293 cells; further: nearly all actives have a fitted effect of over 50% in size
Vaccinia Venus: vaccinia inhibition (Venus reporter). Vaccinia virus Venus reporter expression, fluorescence. Potency, µM (highest dose often 36.5 µM), for inactives: at the top dose activity change, negative = inhibition, actives largely listed as inhibitors. actives 0.46% (n = 330,000). AID 720580; calls by dose curve; tested in A549 cells; further: nearly all actives have a fitted effect of over 30% in size
Marburg entry inh: Marburg virus entry inhibition; Marburg virus pseudotyped entry inhibition, cell reporter; AID 540276; actives 1.8% (n = 300,000); Potency, µM (doses to about 37.8 µM), inactives show at the top dose activity change, negative = inhibition, usual class: inhibitors; calls by dose curve; tested in HEK293 cells
FMDV antiviral: blocks foot and mouth disease virus; FMDV antiviral cell-based qHTS; Potency, µM (titrated, usually from 57.9 µM), for inactives: at the top dose activity change, negative = inhibition, actives largely listed as inhibitors; actives 1.2% (n = 410,000); AID 1159524; calls by dose curve; tested in HEK293T cells; further: read-out not given here; nearly all actives have a fitted effect of over 45% in size
* = called active by the depositor; i = inactive; ? = inconclusive; nt = no result given; [ ] = dose if it differs, or a comment. Shown are actives, neighbours in structure and some others; about 5.4% of the full set was active somewhere. On the % scale 0 is the no-effect control and ±100 the full control effect; potency means the concentration at half of the fitted maximal effect.

SMILES	Vaccinia mCherry	Sm TGR inh	Lassa entry inh	Vaccinia Venus	Marburg entry inh	FMDV antiviral
CC(C)(C)c1ccc(C(=O)c2c[nH]c(C(=O)NCc3cccnc3)c2)cc1	nt	-20%	3%	nt	?	0%
FC(F)Oc1ccc(-c2csc(=Nc3cccnc3)n2CC2CCCO2)cc1 (configuration not stated)	-27%	-23%	?	-25%	?	8.9µM*
CCOc1cc(/C=N/NC(=O)Cc2ccc(C(F)(F)F)cc2[N+](=O)[O-])c(Br)cc1OC	-8%	-16%	-17%	-5%	-8%[46.1 µM]	-24%
O=[N+]([O-])c1cc(-c2ccc(/C=N\n3cnnc3)o2)cc([N+](=O)[O-])c1	-1%	40µM*	?	-4%	-1%	-19%
COc1ccc(OC)c(S(=O)(=O)NCCc2csc3nc(-c4ccccc4)nn23)c1	-5%	0%	-22%[46.1 µM]	-2%	nt	72%
Cc1cccc(NC(=S)N(Cc2cccs2)Cc2cc3cc(C)ccc3[nH]c2=O)c1	i	5%	-12%	-12%	?	0%
COc1ccc(C2C(C#N)=C(N)N(c3cccnc3)C3=C2C(=O)CC(C)(C)C3)cc1OC (configuration not stated)	-17%	45µM*	14%	-17%	1%	-11%
CCN(CC)CC1C(=O)N(c2ccc(OC)cc2)C1c1ccccc1 (configuration not stated)	-5%	8%	?	-7%	8.9µM*	40%
CC1CCN(CCCC(=O)c2ccc(F)cc2)CC1	nt	nt	nt	nt	nt	-18%
NC1=NC(=Nc2ccc(Cl)cc2)c2ccccc21	-11%	-7%	-7%	-10%	21%	31%
CC(C)NC(=O)NC(=O)COC(=O)c1c2c(nc3ccccc13)CCC2	-17%	-6%	nt	-13%	?	11µM*
Cc1cc(=O)n2c(C(=O)Nc3ccc(F)c(Cl)c3)c(C(=O)Nc3cccc(C)c3C)sc2n1	2%	2%	?	6%	-2%[46.1 µM]	-16%
Fc1ccc(-c2nc3n(n2)Cc2ccccc2-3)cc1	nt	0%	13µM*	-15%	?	-59%
CC(C)Sc1oc(-c2ccco2)nc1S(=O)(=O)c1ccc(F)cc1	nt	18µM*	1%	nt	?	8%
Cc1ccc(C)c(NC(=O)CCc2nc3cccnc3n2Cc2cccs2)c1	-10%	-3%	6%[46.1 µM]	-8%	7%[46.1 µM]	0%
O=C(Nc1ccc(S(=O)(=O)NC2=NCCCCC2)cc1)c1ccc([N+](=O)[O-])s1	13µM*	-22%	?	11µM*	?	-1%
O=C(C1CCN(C2CCN(Cc3ccc4c(c3)CCO4)CC2)CC1)N1CCCC1	-12%	-5%[57.1 µM]	-5%[46.1 µM]	-16%	4.5µM*	-24%
Cc1c(N=Nc2c(O)[nH]c(=S)[nH]c2=O)c(=O)n(-c2ccccc2)n1C	-10%	-5%	22%	-2%	-16%	-23%
N#Cc1c(SCC(=O)Nc2nc3ccc(Br)cc3s2)sc2c(O)cc(=O)[nH]c12	i	-25%	26%[46.1 µM]	-16%	-7%[46.1 µM]	6%
COc1ccc(-c2cn3nc4c(nc3n2)CCCC4)cc1	nt	-32%	?	-11%	5.6µM*	-30%
COc1ccc2[nH]c(=O)c(CN(Cc3ccco3)C(c3nnnn3Cc3ccccc3)C(C)C)cc2c1 (configuration not stated)	nt	-32%	?	nt	13µM*	?
O=C(CN1CCCN(S(=O)(=O)c2ccc(F)cc2)CC1)Nc1cccc(F)c1	-9%	40µM*	-5%	-5%	-1%[46.1 µM]	-4%
CN(C)S(=O)(=O)c1cc(NC(=O)CN2CCN(c3ccccc3)CC2)ccc1Cl	-24%	3%	3.5µM*	-27%	?	-28%
COc1cc2c(C(=O)N3CCN(c4cccc(C)c4)C(C)C3)cn(CC(C)C)c(=O)c2cc1OC (configuration not stated)	-14%	-11%	?	-10%	?	-18%
COc1ccc(C)cc1NC(=O)c1nnn(CC(=O)Nc2c(C)cccc2C)c1N	-9%	-1%	-26%[46.1 µM]	-17%	nt	-1%
SMILES	Vaccinia mCherry	Sm TGR inh	Lassa entry inh	Vaccinia Venus	Marburg entry inh	FMDV antiviral
Cc1ccnc(NC(=O)c2ccccc2NC(=O)c2ccccc2)c1	-12%	7%	0%	1%	-12%	15%
O=S1(=O)C=C(Sc2nc3cc(Cl)ccc3o2)c2ccccc21	-13%	1.6µM*	?	4%	7.9µM*	28µM*
CCN(CC)c1ccc(C(=O)Nc2ccc3nc(N(CC)CC)cc(C)c3c2)cc1	7%	0%	?	-11%	11µM*	-27%
O=C(Nc1nc(-c2ccccc2)c(-c2ccccc2)o1)c1ccc(F)cc1	?	-16%	-11%	?	10µM*	-11%
CC1CCN(c2ccc(-c3cccc(NC(=O)c4ccco4)c3)nn2)CC1	-28%	-1%	2.5µM*	-17%	7.9µM*	-24%
CCN(CC)c1ccc(-c2nc(-c3ccccc3C)no2)cc1[N+](=O)[O-]	-5%	-1%	10%[46.1 µM]	4%	5%[46.1 µM]	15%
Cc1ccc(OCC(=O)Nc2ccc(N3CCN(C(=O)c4ccco4)CC3)cc2)cc1C	-15%	19%	-20%	?	?	14µM*
Cc1ccccc1-c1coc2cc(O)ccc2c1=O	-12%	6%	6%	-3%	?	5%
CCCCN1CC2([N+](=O)[O-])C=CC(=O)C([N+](=O)[O-])(C1)C2CC(=O)c1ccccc1 (configuration not stated)	-13%	22µM*	?	-4%	0%	-16%
Cc1ccc(-n2nc3c(N4CCCC(C(=O)NCc5ccccc5C)C4)nnc(C)c3c2C)cc1 (configuration not stated)	?	6%	-3%[46.1 µM]	?	nt	11%
CCCCCCC(=O)Nc1nc(C)c(-c2csc(Nc3ccc(Cl)cc3)n2)s1	5µM*	10%	nt	?	nt	-6%
COc1ccccc1NC(=O)c1ccc2oc(=O)c(S(=O)(=O)c3ccccc3)cc2c1	-8%	-5%	?	4%	6%[46.1 µM]	28µM*
COc1ccc(CNC(=O)CC2C(=O)NCCN2CC(C)(C)C)c(OC)c1 (configuration not stated)	nt	-20%	nt	nt	nt	-12%
O=C(Nc1nc2c(F)cccc2s1)c1ccc2c(c1)OCCO2	0%	14%	?	-6%	nt	-66%
COc1ccc(OC)c(CNS(=O)(=O)c2ccc3c(c2)CCCN3C(C)=O)c1	7%	1%	-13%[46.1 µM]	-6%	nt	13%
Oc1ccc(COc2cccc3ccccc23)c2cccnc12	nt	8.9µM*	nt	nt	nt	nt
COc1ccc(C=CNC(=O)Cc2ccc(OC)c(OC)c2)cc1	nt	nt	nt	nt	24%[14.2 µM]	nt
Cc1nc(-c2cccc(CN(C)C(=O)Oc3ccc([N+](=O)[O-])cc3)c2)no1	i	nt	nt	-2%	nt	?
CSc1oc(-c2ccco2)nc1S(=O)(=O)c1ccc(Br)cc1	i	50µM*	nt	5%	nt	1%
